# From ChEMBL document CHEMBL1157539, “Thousands of chemical starting points for antimalarial lead identification” (Nature, 2010)
# Residues, ends and D or L forms follow the SMILES beside them. *: point of attachment. Boc = CC(C)(C)OC(=O)*
# Legend:
# Assay type in all cases: functional
# [1] = system: Plasmodium falciparum; assay: GSK_TCMDC: Inhibition of Plasmodium falciparum 3D7 in whole red blood cells, using parasite LDH activity as an index of growth. Test compounds present at 2uM
# [2] = system: Plasmodium falciparum; assay: GSK_TCMDC: Inhibition of Plasmodium falciparum Dd2 in whole red blood cells, using parasite LDH activity as an index of growth. Test compounds present at 2uM
# [3] = system: HepG2; assay: GSK_TCMDC: Percent inhibition of human HepG2 cell line. Test compounds present at 10uM.
SMILES,Inhibition [1],Inhibition [2],Inhibition [3]
Cl.Nc1nc(N)c2c(ccc3c2ccn3CCCC2CCCNC2)n1 (stereo unspecified),98%,55%,67%
Cn1c(NC(=O)C2CCC(CNC(=O)c3ccc(O)c(-c4ccc(Cl)c(Cl)c4)c3)CC2)nc2ccccc21 (stereo unspecified),99%,100%,40%
CCOc1cc(Cc2cnc(N)nc2N)cc(OC)c1OC,90%,0%,0%
COc1ccc2[nH]c(C)cc(=NN=Cc3cccc(F)c3)c2c1,100%,100%,2%
COc1ccc(CNCc2cccc(-c3cccc(-c4nc5ccccc5[nH]4)c3)c2)cc1.O=C(O)C(F)(F)F,100%,50%,24%
CCOc1cc(C)c(C2CCN(CCCCNC(=O)c3ccc(NC(=O)c4ccc(Cl)cc4)cc3)CC2)cc1C,100%,87%,10%
CC(C)CC(C)NC(=O)C1Cc2c([nH]c3cc(Cl)ccc23)C2(CCN(CCc3ccccc3)CC2)N1 (stereo unspecified),95%,65%,15%
Cn1c(-c2ccccc2)cc2c3c(N)nc(N)nc3ccc21,100%,30%,27%
O=C(NCc1ccc(F)cc1)Nc1cccc(-c2ccc(-c3nc4cc(F)ccc4[nH]3)cc2)c1,100%,96%,7%
CC(C)NCc1cccc(-c2ccc(-c3nc4ccccc4[nH]3)cc2)c1.O=C(O)C(F)(F)F,100%,66%,4%
N[C@@H](COc1cccc2c(-c3ccncc3)c(-c3cccc(NC(=O)Nc4ccccc4)c3)nn12)c1ccccc1,100%,71%,9%
Cc1ccc(OC2CCN(CCCCC3(C)C(=O)Nc4ccccc43)CC2)cc1.Cl (stereo unspecified),100%,2%,63%
COc1ccc(Nc2nc(NCc3ccc(-n4ccnc4)cc3)cc(-c3ccc(OC)cc3)n2)cc1,96%,25%,8%
Cc1c(C)c2c(c(C)c1O)CCC(C)(CCC(=O)O)O2 (stereo unspecified),96%,0%,8%
CCc1nc(N)nc(N)c1-c1ccc(C(C)C)cc1,92%,0%,3%
COc1ccc(-c2cnc3[nH]cc(-c4ccc(CCC(=O)O)cc4)c3c2)cn1.O=C(O)C(F)(F)F,98%,95%,25%
COc1ccc2nccc(N3CCN(CCNCc4ccc5c(n4)NC(=O)CO5)CC3)c2n1.Cl,98%,12%,10%
CS(=O)(=O)N(CC(O)Cn1c2ccc(Cl)cc2c2cc(Cl)ccc21)c1ccccc1 (stereo unspecified),100%,98%,2%
CCNc1cc(C(=O)N[C@@H](Cc2ccccc2)[C@H](O)CNCc2cccc(-n3ccnc3)c2)cc(N2CCCC2=O)c1.O=C(O)C(F)(F)F,99%,96%,1%

SMILES,Inhibition [1],Inhibition [2],Inhibition [3]
COc1c(C2CCN(CCCCNC(=O)c3ccc(-c4ccc(C(F)(F)F)cc4)c(C(=O)OC(C)C)c3)CC2)ccc2c1CCCC2,90%,30%,24%
Cc1cc(CN2CCC(N3CC(c4ccccc4)(c4ccccc4)OCC3=O)C2)ccc1O.O=C(O)C(F)(F)F (stereo unspecified),89%,52%,3%
Cc1ccc(CN2CCC(Oc3cccc(NC(=O)c4ccc(C(F)(F)F)cc4)c3)CC2)cc1.O=C(O)C(F)(F)F,92%,15%,37%
Br.CC1(C)NC(N)=NC(=N)N1OCCCOc1cc(Cl)ccc1Cl,96%,96%,64%
CC(C)(C)OC(=O)Nc1cccc(-c2csc(NC(=N)N)n2)c1,97%,83%,4%
COc1cccc(C(=O)NCCOc2ccccc2)c1Oc1ccccc1,98%,98%,14%
CCC1CN(CCCn2c3ccccc3c3ccccc32)C(CC)CN1.Cl (stereo unspecified),89%,0%,69%
COc1ccc2nc(-c3cccc(C)n3)nc(Nc3ccncc3)c2c1,100%,42%,0%
Oc1cccc(/C=N/Nc2ccnc3cc(Cl)ccc23)c1,100%,95%,0%
CC(=O)Oc1c(C(=O)C2CCC(C(C)(C)C)CC2)c(OC(C)=O)c2ccccc2c1OC(C)=O (stereo unspecified),96%,96%,9%
CC1CCCCN1CCCNc1ncc2c(-c3ccc(NC(=O)Nc4cc(C(F)(F)F)ccc4F)c(F)c3)nn(C)c2n1.O=C(O)C(F)(F)F (stereo unspecified),100%,97%,27%
Cc1noc(C)c1-c1cccc(CNCc2cccc(-c3cccc(-c4nc5cc(F)ccc5[nH]4)c3)c2)c1.O=C(O)C(F)(F)F,100%,73%,18%
Cc1noc(C)c1-c1cccc(CNCc2ccc(-c3ccc(-c4nc5cc(C(F)(F)F)ccc5[nH]4)cc3)cc2)c1.O=C(O)C(F)(F)F,100%,97%,35%
CN1CCCN(c2ccnc3cc4c(cc23)N(C(=O)c2ccc(Cl)c(Cl)c2)CC4)CC1.Cl,100%,73%,20%
Br.COc1ccc(CC(C)CON2C(N)=NC(N)=NC2(C)C)cc1 (stereo unspecified),94%,96%,59%
COc1c(C2CCN(CCCCNC(=O)c3cc(-c4ccc(C#N)cc4)n[nH]3)CC2)ccc2c1CCCC2,86%,15%,36%
O=C(Nc1cccc(CN2CCCN(Cc3ccsc3)CC2)c1)c1ccc(Cl)c(Cl)c1.O=C(O)C(F)(F)F,98%,20%,36%
Cc1ccc(Oc2ccccc2NC(=O)CCc2nc3ccccc3c(=O)[nH]2)cc1,100%,99%,3%
COc1ccc(NS(=O)(=O)c2cc(NC(=O)Cn3ccccc3=O)ccc2N2CCCCC2)cc1,92%,83%,20%

SMILES,Inhibition [1],Inhibition [2],Inhibition [3]
N#Cc1cccc(NC(=O)Nc2ccc3c(c2)CN(Cc2c[nH]c4ncccc24)C3)c1,99%,12%,0%
COC(=O)CC[C@H](NC(=O)[C@H](C)NC(=O)OC(C)(C)C)C(=O)OC (Boc-Ala-Glu(OMe)-OMe),95%,0%,12%
FC(F)(F)c1ccc2[nH]c(-c3ccc(-c4ccc(CN5CCN(c6cnccn6)CC5)cc4)cc3)nc2c1.O=C(O)C(F)(F)F,99%,50%,21%
N#Cc1ccc(CN2CCC(Oc3ccc(NC(=O)c4cccs4)cc3Cl)C2)cc1.O=C(O)C(F)(F)F (stereo unspecified),96%,95%,31%
CNC(=O)c1nc(-c2ccccc2)[nH]c1NC(C)=O,100%,0%,0%
O=C(/C=C/c1ccc(Cl)c(Cl)c1)NCCCCCN1CCC(c2c[nH]c3ccccc23)CC1,99%,7%,33%
O=C(Nc1ccc(Cl)cc1)c1cccc(S(=O)(=O)NC2CCN(CC3CCCCC3)CC2)c1.O=C(O)C(F)(F)F,92%,11%,67%
CCN1CCc2c1cc(C(=O)N[C@@H](Cc1ccccc1)[C@H](O)CNC(C)(C)c1cccc(C(F)(F)F)c1)cc2N1CCCCS1(=O)=O,100%,99%,6%
COc1ccc(-c2cnc3ccc(NCc4ccc(S(N)(=O)=O)cc4)nn23)cn1,98%,98%,16%
COc1cccc(C(=O)Nc2ccc(Oc3ccc(Cl)cc3)cc2)c1,92%,0%,33%
O=C1C(=Cc2c(O)ccc3ccccc23)SC(=NCc2ccccc2)N1Cc1ccccc1,98%,98%,0%
CCS(=O)(=O)Nc1ccc2c(c1)/C(=C(/Nc1ccc(CN3CCCCC3)cc1)c1ccccc1)C(=O)N2 [HESPERADIN],87%,74%,53%
COc1ccc2nc(SC(C)C(=O)c3c[nH]c4ccccc34)[nH]c2c1 (stereo unspecified),100%,98%,0%
CN1CCCN(Cc2cccc(-c3cccc(NC(=O)c4cccc(Cl)c4)c3)c2)CC1.O=C(O)C(F)(F)F,96%,20%,17%
CC1(CCc2ccccc2)N=C(Nc2ccc(Cl)cc2)N=C(N)C1c1ccc(Cl)c(Cl)c1 (stereo unspecified),100%,98%,81%
COc1cc(NC(=O)C(c2ccc(Cl)cc2)C(C)C)cc(OC)c1OC (stereo unspecified),100%,100%,10%
OC(CNCc1cccc(Oc2ccc(Cl)cc2)c1)c1cccc(C(F)(F)F)c1 (stereo unspecified),94%,78%,0%
COc1ccccc1CNC(=O)c1cc(Br)cc(N2CCN(c3ccncc3)CC2)c1.O=C(O)C(F)(F)F,95%,76%,43%
CN(/N=C/C=C/c1ccc(Cl)cc1)c1nc(NCCc2ccc(O)cc2)nc(N2CCNCC2)n1,92%,69%,14%
